# Unmarked numbers belong to inactive results. The list shows a part of the results. Active and inactive are the calls of the source.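 How the source made its calls, unless noted: active means inhibition above the mean over all tested compounds plus 3 SD, which no compound reached; inactive means the rest.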
# Tests used:
# [1] = system: HIV-1 integrase (multimerization); experiment: HIV-1 IN multimer formation enhancers, counter-screen for LEDGF/p75 integration inhibitor project, biochemical, TR-FRET (AID 1053131; in the data active means activation above about 8.9%); conditions: TR-FRET HIV-1 integrase multimerization, at 7.7 µM, active compounds read high
# [2] = TR-FRET optical interference artefacts, confirmation, artefact control for LEDGF/p75-dependent integration inhibitor project, biochemical, HIV-1 IN multimerization (AID 1053135); conditions: TR-FRET optical interference counterscreen, at 7.7 µM, active compounds read high;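 further: 0% = integrase with antibodies and DMSO and 100% = antibodies without integrase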
# [3] = system: HIV-1 integrase / human LEDGF/p75 complex; experiment: inhibitors of HIV-1 IN-LEDGF/p75 DNA integration, confirmation, biochemical, TR-FRET (AID 1053136; in the data active means inhibition above about 14%); conditions: TR-FRET LEDGF/p75-dependent HIV-1 integration, at 3.7 µM, active compounds read high
# [4] = biological target: Bcl-2-like protein 1 (Homo sapiens) (UniProt Q07817); experiment: Bcl-xL inhibitors blocking Bim BH3 binding, confirmation, counter-screen for MCL1 inhibitor project, biochemical, fluorescence polarization (AID 2166;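 active means inhibition above a cutoff equal to the mean inhibition of all tested compounds plus 3 SD, cut at about 30% in these data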); conditions: GST-Bcl-xL / FITC-Bim BH3 peptide FP binding; at 10.9 µM; active compounds read high
# Bcl-2-like protein 1 (Homo sapiens), sequence (Q07817 whole entry, looked up): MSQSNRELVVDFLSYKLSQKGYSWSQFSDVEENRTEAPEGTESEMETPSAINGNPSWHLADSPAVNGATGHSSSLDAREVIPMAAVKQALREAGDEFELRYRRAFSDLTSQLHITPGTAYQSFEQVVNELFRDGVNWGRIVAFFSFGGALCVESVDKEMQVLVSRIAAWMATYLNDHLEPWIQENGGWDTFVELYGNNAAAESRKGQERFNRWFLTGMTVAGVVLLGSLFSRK
# [5] = biological target: Induced myeloid leukemia cell differentiation protein Mcl-1 (Homo sapiens) (UniProt Q07820); experiment: inhibitors of MCL1 binding to BIM-BH3, confirmation, biochemical, fluorescence polarization, triplicate (AID 2168;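 active means inhibition above the average of all tested compounds plus 3 SD, cut at about 40% in these data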;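 further: 0% = DMSO wells and 100% = unlabeled Bim-BH3 control peptide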); conditions: GST-MCL1 / FITC-Bim-BH3 fluorescence polarization; at 10.9 µM; active compounds read high
# Induced myeloid leukemia cell differentiation protein Mcl-1 (Homo sapiens), sequence (Q07820 whole entry, looked up): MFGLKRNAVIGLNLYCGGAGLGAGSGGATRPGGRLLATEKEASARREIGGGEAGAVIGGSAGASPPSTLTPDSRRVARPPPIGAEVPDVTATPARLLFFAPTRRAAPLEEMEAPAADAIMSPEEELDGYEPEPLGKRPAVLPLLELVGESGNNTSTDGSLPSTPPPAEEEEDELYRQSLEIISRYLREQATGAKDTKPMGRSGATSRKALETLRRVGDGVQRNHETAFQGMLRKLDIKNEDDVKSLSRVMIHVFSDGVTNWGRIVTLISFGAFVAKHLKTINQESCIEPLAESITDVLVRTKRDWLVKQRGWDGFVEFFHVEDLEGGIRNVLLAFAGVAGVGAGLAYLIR
# [6] = biological target: Platelet-activating factor acetylhydrolase (Homo sapiens) (UniProt Q13093); experiment: pPAFAH (PLA2G7) enzyme inhibitors, confirmation, biochemical, fluorescence polarization, human (AID 463230;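 active means mean inhibition of the triplicate above the hit cutoff set for the earlier primary screen, cut at about 25% in these data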;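 further: 0% = enzyme with DMSO and 100% = wells lacking pPAFAH enzyme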); conditions: recombinant pPAFAH, FP-Rh probe fluorescence polarization; at 3.39 µM; active compounds read high
# Platelet-activating factor acetylhydrolase (Homo sapiens), sequence (Q13093 whole entry, looked up): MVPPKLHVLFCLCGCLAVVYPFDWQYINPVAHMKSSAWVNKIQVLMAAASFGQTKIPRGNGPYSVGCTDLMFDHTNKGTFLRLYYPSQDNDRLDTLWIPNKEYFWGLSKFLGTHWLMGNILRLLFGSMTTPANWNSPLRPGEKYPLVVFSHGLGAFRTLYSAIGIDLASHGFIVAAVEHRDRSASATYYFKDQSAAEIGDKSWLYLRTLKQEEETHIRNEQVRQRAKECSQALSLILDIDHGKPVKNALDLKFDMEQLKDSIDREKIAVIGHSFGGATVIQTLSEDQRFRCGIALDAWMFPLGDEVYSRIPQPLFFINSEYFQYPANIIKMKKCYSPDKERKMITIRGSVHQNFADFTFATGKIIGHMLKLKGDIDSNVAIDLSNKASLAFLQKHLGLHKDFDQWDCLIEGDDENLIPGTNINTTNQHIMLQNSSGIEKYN
# [7] = biological target: Serine protease HTRA1 (Homo sapiens) (UniProt Q92743); experiment: HTRA1 protease inhibitors, retest, confirmation, biochemical, fluorescence polarization (AID 540248;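 active means mean inhibition over three repeats above a set limit taken from the earlier primary screen, cut at about 37% in these data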;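 further: 0% = HTRA1 with DMSO and 100% = wells lacking HTRA1; inhibitors block probe binding so polarization drops and inhibition rises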); conditions: recombinant HTRA1, FP-rhodamine activity-based probe, at 5.96 µM, active compounds read high
# [8] = compounds interfering with TAMRA-BSA probe, counter-screen for TCR-CD3 interaction inhibitor project, biochemical, fluorescence, TAMRA-labeled BSA (AID 652035; in the data active means inhibition above about 23%;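 further: 0% = buffer low control and 100% = reference high control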); conditions: TAMRA-labeled BSA probe fluorescence counterscreen; at 9.4 µM; active compounds read high
# [9] = system: T-cell receptor (TCR)-CD3 interaction, human; experiment: TCR-CD3 interaction inhibitors, retest, confirmation, biochemical, fluorescence, TAMRA-labeled TCR probe (AID 652036; in the data active means inhibition above about 19%); conditions: TAMRA-labeled TCR probe fluorescence binding assay; at 9.4 µM; active compounds read high
# [10] = biological target: (Lyso)-N-acylphosphatidylethanolamine lipase (Mus musculus) (UniProt Q8VD66); experiment: ABHD4 inhibitors, retest, confirmation, biochemical, fluorescence polarization, mouse (AID 720658;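 active means mean inhibition across replicates above the hit cutoff set in the primary screen, cut at about 30% in these data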;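 further: 0% = wild-type ABHD4 with DMSO and 100% = catalytically dead S159A mutant with DMSO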); conditions: purified mABHD4, FP-Rh probe fluorescence polarization; at 8.92 µM; active compounds read high
# (Lyso)-N-acylphosphatidylethanolamine lipase (Mus musculus), sequence (Q8VD66 whole entry, looked up): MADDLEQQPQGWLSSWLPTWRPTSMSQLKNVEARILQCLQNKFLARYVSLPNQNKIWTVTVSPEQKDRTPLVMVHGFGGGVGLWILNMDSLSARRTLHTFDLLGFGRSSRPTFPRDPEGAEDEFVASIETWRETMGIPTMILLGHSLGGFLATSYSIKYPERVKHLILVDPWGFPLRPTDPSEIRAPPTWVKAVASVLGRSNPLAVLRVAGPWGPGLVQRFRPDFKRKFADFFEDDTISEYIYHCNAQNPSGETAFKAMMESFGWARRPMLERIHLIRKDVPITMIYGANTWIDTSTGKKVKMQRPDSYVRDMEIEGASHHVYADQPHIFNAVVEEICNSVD
# [11] = system: Fam108b (Abhd17b) serine hydrolase [Mus musculus]; experiment: mouse Fam108b serine hydrolase inhibitors, confirmation, counter-screen for RBBP9 inhibitor project, biochemical, fluorescence polarization, triplicate (AID 1978;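 active means inhibition above a limit from the primary screen, the mean over all compounds plus 3 SD, cut at about 19% in these data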;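 further: 0% = median of active Fam108b wells and 100% = catalytically dead S170A mutant; inhibitors free the probe so polarization falls as inhibition rises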); conditions: recombinant Fam108b, FP-Rh probe fluorescence polarization; at 9.51 µM; active compounds read high
# [12] = biological target: Glutathione S-transferase omega-1 (Homo sapiens) (UniProt P78417); experiment: GSTO1 inhibitor hit confirmation, counter-screen for RBBP9 inhibitor project, biochemical, fluorescence polarization, triplicate (AID 2176;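 active means inhibition above the primary screen's cutoff, its mean inhibition plus 3 SD, cut at about 35% in these data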;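 further: loss of polarization as inhibitors block binding of rhodamine sulfonate ester activity probe; 0% = GSTO1 with DMSO and 100% = wells lacking GSTO1 enzyme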); conditions: recombinant GSTO1, probe fluorescence polarization; at 5.96 µM; active compounds read high
# Glutathione S-transferase omega-1 (Homo sapiens), sequence (P78417 whole entry, looked up): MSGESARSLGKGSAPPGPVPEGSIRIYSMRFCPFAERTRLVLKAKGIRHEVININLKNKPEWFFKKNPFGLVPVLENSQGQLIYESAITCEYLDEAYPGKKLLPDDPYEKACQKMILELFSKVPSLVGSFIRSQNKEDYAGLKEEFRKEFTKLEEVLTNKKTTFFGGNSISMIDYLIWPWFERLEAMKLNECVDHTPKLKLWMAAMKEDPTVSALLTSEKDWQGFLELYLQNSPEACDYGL
# [13] = biological target: Protein-arginine deiminase type-4 (Homo sapiens) (UniProt Q9UM07); experiment: human PAD4 inhibitors, confirmation, biochemical, fluorescence polarization (AID 488796;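 active means mean inhibition across replicates above the hit cutoff set by the earlier primary screen, cut at about 15% in these data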;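 further: inhibitors block active-site labeling by the probe so polarization falls; 0% = PAD4 with probe and DMSO and 100% = probe without PAD4 enzyme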); conditions: recombinant PAD4, RCA probe fluorescence polarization; at 6.36 µM; active compounds read high
# Protein-arginine deiminase type-4 (Homo sapiens), sequence (Q9UM07 whole entry, looked up, the tested form may be a part): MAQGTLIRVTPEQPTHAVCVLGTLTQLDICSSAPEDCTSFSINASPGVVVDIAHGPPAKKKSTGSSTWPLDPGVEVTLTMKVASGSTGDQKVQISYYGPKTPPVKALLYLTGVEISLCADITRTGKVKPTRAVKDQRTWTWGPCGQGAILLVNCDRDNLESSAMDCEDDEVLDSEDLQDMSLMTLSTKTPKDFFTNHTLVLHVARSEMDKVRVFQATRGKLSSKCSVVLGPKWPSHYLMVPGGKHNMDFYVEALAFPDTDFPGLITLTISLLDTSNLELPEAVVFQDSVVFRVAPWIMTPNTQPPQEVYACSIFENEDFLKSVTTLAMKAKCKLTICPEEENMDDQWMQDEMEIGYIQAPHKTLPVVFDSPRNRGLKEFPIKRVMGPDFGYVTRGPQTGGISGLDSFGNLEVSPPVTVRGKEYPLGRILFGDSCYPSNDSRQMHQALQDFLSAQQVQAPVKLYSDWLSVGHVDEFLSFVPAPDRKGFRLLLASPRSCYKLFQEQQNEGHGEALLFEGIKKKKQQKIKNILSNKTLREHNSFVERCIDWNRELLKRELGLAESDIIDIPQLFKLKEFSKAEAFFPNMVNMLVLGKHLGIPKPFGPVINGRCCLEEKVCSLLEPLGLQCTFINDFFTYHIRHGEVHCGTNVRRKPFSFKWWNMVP
# [14] = biological target: Oxysterols receptor LXR-beta (Homo sapiens) (UniProt P55055); experiment: LXR agonists, Gal4 luciferase reporter, confirmation, counter-screen for hcDAF-12 agonist project, cell-based, luminescence, HEK293, H. contortus campaign (AID 743027;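 active means mean percent activation of the reporter above a cutoff set as the average over tested compounds plus their standard deviation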); conditions: HEK293 Gal4-LXR tk-luc reporter, 24 h, at 6.8 µM, active compounds read high, normalized: DMSO 0%, positive control 100%
# Oxysterols receptor LXR-beta (Homo sapiens), sequence (P55055 whole entry, looked up, the tested form may be a part): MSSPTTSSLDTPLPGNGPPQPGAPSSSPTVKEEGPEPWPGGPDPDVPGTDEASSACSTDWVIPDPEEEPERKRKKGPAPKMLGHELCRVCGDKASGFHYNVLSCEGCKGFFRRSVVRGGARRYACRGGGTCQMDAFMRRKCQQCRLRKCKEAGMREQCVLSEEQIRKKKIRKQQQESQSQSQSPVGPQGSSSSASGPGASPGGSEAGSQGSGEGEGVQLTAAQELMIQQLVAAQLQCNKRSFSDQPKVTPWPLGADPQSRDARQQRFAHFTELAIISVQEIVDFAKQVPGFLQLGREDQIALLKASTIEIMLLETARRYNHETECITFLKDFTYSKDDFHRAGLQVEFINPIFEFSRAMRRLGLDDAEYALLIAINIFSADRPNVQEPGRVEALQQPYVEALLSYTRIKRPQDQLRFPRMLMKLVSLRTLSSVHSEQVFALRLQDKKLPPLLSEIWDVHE
# [15] = system: Nuclear hormone receptor DAF-12 (Haemonchus contortus); experiment: H. contortus DAF-12 receptor agonists, confirmation, cell-based, luminescence, HEK293, lit1-tk-luc, triplicate (AID 743032;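 active means mean activation across triplicate tests above the threshold derived from the earlier primary screen, cut at about 5.5% in these data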;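 further: 0% = DMSO only wells and 100% = 3 µM Δ7-dafachronic acid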); conditions: HEK293 hcDAF-12 lit1-tk-luc reporter, at 6.8 µM, active compounds read high, % of Δ7-dafachronic acid response
# [16] = biological target: Peroxisome proliferator-activated receptor gamma (Homo sapiens) (UniProt P37231); experiment: agonists of PPARgamma SRC-2 coactivator recruitment, confirmation, biochemical, HTS (AID 1297; in the data active means activation above about 22%;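 further: 0% = vehicle alone and 100% = reference agonist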); conditions: biochemical SRC-2 recruitment by PPARgamma; at 8 µM; active compounds read high
# Peroxisome proliferator-activated receptor gamma (Homo sapiens), sequence (P37231 whole entry, looked up): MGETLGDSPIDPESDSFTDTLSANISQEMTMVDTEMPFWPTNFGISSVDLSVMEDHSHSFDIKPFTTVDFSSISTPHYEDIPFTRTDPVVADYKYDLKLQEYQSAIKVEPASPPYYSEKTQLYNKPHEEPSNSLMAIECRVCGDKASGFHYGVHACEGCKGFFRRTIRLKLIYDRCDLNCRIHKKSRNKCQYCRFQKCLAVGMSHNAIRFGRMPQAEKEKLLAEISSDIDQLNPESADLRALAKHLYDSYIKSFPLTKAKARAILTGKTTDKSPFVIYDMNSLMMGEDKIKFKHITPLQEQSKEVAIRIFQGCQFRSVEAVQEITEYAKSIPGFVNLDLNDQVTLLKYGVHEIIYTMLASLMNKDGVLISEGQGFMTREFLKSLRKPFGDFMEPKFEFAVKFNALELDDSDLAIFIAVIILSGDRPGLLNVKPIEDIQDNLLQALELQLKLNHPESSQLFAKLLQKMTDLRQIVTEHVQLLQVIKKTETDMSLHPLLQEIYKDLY
# [17] = biological target: Peroxisome proliferator-activated receptor gamma (Homo sapiens) (UniProt P37231); experiment: PPARgamma agonists recruiting SRC-1 coactivator, confirmation, biochemical (AID 1300; in the data active means activation above about 20%;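 further: 0% = vehicle wells and 100% = reference agonist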); conditions: PPARgamma–SRC-1 coactivator recruitment biochemical assay; at 8 µM; active compounds read high
# [18] = biological target: Peroxisome proliferator-activated receptor gamma (Homo sapiens) + Nuclear receptor coactivator 3 (Homo sapiens) (UniProt P37231+Q9Y6Q9); experiment: PPARgamma-driven SRC-3 coactivator recruitment agonists, confirmation, biochemical (AID 1301; in the data active means activation above about 24%;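 further: 0% = vehicle wells and 100% = reference agonist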); conditions: biochemical PPARgamma-SRC-3 coactivator recruitment, agonist mode; at 8 µM; active compounds read high
# [19] = growth loss of phage-infected E. coli expressing H. pylori AddAB, confirmation, AddAB inhibitor project, absorbance, E. coli V3065, T4 phage, triplicate (AID 488942;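 active means mean inhibition above a set limit taken from the earlier primary screen, cut at about 13% in these data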;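 further: higher means less bacterial growth since AddAB block lets phage replicate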); conditions: OD, at 11.9 µM, active compounds read high, T4 phage with gene 2 nonsense mutations
# [20] = growth loss of RecBCD+ E. coli with mutant T4 phage, counter-screen for AddAB inhibitor project, absorbance, V66 E. coli (AID 488955;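 active means mean inhibition above the mean of solvent-only control wells plus 3 SD, cut at about 4% in these data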;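 further: optical density read after an 18 h incubation at 37 °C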); conditions: OD growth, at 11.9 µM, active compounds read high
# [21] = bacterial viability inhibition counter-screen, confirmation, counter-screen for AddAB inhibitor project, absorbance (AID 488956; in the data active means inhibition above about 25%); conditions: absorbance (AddAB counterscreen), at 11.9 µM, active compounds read high
# [22] = growth loss of phage-infected RecBCD+ E. coli, confirmation, RecBCD inhibitor project, absorbance, E. coli V66, T4 gene 2 phage (AID 651982;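 active means mean inhibition over triplicates exceeding the hit threshold derived in the original primary screen, cut at about 11% in these data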); conditions: E. coli V66 + T4 2- phage, growth OD; at 11.9 µM; active compounds read high
# [23] = E. coli viability inhibition, counter-screen for RecBCD inhibitor project, absorbance, high throughput (AID 651983; in the data active means inhibition above about 20%;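 further: E. coli strain V66 grown with compound alone and no phage infection; 0% = bacteria with DMSO vehicle only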); conditions: absorbance (OD) growth, at 11.9 µM, active compounds read high
# [24] = growth loss of phage-infected AddAB-carrying E. coli, confirmation, counter-screen for RecBCD inhibitor project, absorbance, E. coli V3065, T4 phage (AID 651984;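 active means mean inhibition above the solvent-only control wells' mean plus 3 SD, cut at about 22% in these data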;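 further: higher means less bacterial growth from phage killing when AddAB is blocked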); conditions: E. coli expressing H. pylori AddAB + T4 phage, OD growth; at 11.9 µM; active compounds read high; gene 2 mutant T4, recBCD-deleted host
# [25] = biological target: Nuclear receptor coactivator 1 (Homo sapiens) (UniProt Q15788); experiment: SRC1 coactivator transcriptional activity inhibitors, confirmation, cell-based, luminescence, quadruplicate (AID 588820;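 active means mean inhibition above 46.68%, the untreated control wells mean plus 3 SD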;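 further: 0% = DMSO wells and 100% = gossypol 36 µM treated wells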); conditions: HEK293 GAL4-SRC1 luciferase reporter, at 3.6 µM, active compounds read high
# Nuclear receptor coactivator 1 (Homo sapiens), sequence (Q15788 whole entry, looked up, the tested form may be a part): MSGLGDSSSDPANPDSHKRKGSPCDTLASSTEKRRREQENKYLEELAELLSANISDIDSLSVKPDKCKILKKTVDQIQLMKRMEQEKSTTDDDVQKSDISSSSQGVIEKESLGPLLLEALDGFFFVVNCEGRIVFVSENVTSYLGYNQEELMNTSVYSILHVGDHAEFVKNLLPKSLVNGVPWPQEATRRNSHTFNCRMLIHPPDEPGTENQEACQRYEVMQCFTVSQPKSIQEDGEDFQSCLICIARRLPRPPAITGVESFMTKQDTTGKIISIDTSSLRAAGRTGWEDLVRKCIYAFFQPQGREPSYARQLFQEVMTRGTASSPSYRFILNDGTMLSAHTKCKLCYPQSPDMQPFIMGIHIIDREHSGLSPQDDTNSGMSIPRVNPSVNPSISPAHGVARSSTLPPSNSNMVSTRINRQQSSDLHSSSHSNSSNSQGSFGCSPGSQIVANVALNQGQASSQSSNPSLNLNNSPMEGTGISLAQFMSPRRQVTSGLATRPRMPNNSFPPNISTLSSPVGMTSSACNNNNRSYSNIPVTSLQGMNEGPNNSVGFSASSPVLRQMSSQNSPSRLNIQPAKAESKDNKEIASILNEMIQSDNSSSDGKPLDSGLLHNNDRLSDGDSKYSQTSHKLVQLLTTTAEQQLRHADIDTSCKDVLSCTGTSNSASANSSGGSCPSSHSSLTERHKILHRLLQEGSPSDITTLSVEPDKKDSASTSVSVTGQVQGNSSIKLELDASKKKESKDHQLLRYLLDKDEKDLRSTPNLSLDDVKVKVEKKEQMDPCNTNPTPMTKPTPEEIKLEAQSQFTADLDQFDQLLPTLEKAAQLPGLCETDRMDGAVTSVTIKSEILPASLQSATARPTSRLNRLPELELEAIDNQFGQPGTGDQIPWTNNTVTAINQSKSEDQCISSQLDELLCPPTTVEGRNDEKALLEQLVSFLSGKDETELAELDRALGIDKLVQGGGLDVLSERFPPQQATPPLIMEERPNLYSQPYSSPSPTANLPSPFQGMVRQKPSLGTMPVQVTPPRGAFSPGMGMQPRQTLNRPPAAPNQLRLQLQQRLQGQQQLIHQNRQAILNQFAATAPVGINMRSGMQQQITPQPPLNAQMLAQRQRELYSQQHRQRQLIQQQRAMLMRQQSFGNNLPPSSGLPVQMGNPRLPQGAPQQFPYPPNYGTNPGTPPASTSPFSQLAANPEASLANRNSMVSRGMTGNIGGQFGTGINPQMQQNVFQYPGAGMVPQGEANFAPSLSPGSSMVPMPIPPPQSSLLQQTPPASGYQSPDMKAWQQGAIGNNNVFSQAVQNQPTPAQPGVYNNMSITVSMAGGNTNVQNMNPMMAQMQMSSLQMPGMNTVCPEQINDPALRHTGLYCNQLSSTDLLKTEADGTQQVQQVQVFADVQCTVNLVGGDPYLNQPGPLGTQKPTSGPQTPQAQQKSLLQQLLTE
# [26] = VP16 transactivation inhibitors, counter-screen for SRC1 inhibitor project, cell-based, luminescence, high throughput (AID 588824; in the data active means inhibition above about 25%); conditions: cell-based VP16 transactivation luciferase luminescence; at 3.6 µM; active compounds read high
compound,measurement,setting,value
NC1=NN(c2cccc(C(=O)O)c2)C(=O)C1,activation,[1],12.3% (active)
same,inhibition,[2],-62%
same,inhibition,[3],-2.77%
Cc1c(CC(=O)N2CCN(C(=O)C3COc4ccccc4O3)CC2)c(=O)oc2c(O)c(O)ccc12 (configuration not stated),inhibition,[4],69.1% (active)
same,inhibition,[5],89% (active)
same,inhibition,[6],78.1% (active)
same,inhibition,[7],88.8% (active)
same,inhibition,[8],-7.93%
same,inhibition,[9],60.5% (active)
same,inhibition,[10],16%
same,activation,[1],16.8% (active)
same,inhibition,[2],-84.6%
same,inhibition,[3],86.8% (active)
O=C(CN(C(=O)c1csnn1)c1cccc(Cl)c1)NC1CCCC1,activation,[1],-0.52%
same,inhibition,[2],2.68%
same,inhibition,[3],3.72%
COc1ccccc1C1C(C#N)=C(N)Oc2c1c(-c1ccccc1)nn2-c1ccccc1 (configuration not stated),inhibition,[11],-8.81%
same,inhibition,[12],12.6%
same,inhibition,[13],2.3%
same,activation,[1],0.86%
same,inhibition,[2],-4.34%
same,inhibition,[3],1.22%
COc1ccc(Cn2cc(CN3CCS(=O)(=O)N(Cc4ccc(-c5cccc(Cl)c5)cc4)C(C)C3=O)nn2)cc1 (configuration not stated),activation,[1],-2.68%
same,inhibition,[2],13.6%
same,inhibition,[3],-1.87%
CCOC(=O)/C(C#N)=C\c1c(C)cc(C)c(COC(C)=O)c1C,activation,[1],0.2%
same,inhibition,[2],-1.03%
same,inhibition,[3],3.21%
c1ccc(C2=Nc3cccc4cccc(c34)N2)cc1,inhibition,[11],6.39%
same,activation,[14],-0.31%
same,activation,[15],3.48%
same,activation,[1],4.54%
same,inhibition,[2],-16.1%
same,inhibition,[3],8.24%
Oc1ccc(N=Cc2sc3ccccc3c2Cl)cc1,inhibition,[12],12.2%
same,inhibition,[13],3%
same,inhibition,[7],50.3% (active)
same,inhibition,[8],13.2%
same,inhibition,[9],7.56%
same,inhibition,[10],-6.63%
same,activation,[1],10.4% (active)
same,inhibition,[2],-37.1%
same,inhibition,[3],55.2% (active)
O=C(Nc1nnc(-c2ccco2)o1)c1ccc(S(=O)(=O)N2CCOCC2)cc1,activation,[1],0.8%
same,inhibition,[2],-4.01%
same,inhibition,[3],-5.04%
CN(C)/C=C/C(=O)c1cnc2sccn2c1=O,activation,[1],0.96%
same,inhibition,[2],-3.51%
same,inhibition,[3],1.19%
CC(C)Cn1c(N)c(C(=O)NCc2cccs2)c2nc3ccccc3nc21,inhibition,[12],-4.29%
same,activation,[1],3.66%
same,inhibition,[2],-13.3%
same,inhibition,[3],-3.17%
CN(C)c1ccc(N/C=C/C(=O)C(F)(F)F)cc1,activation,[16],21.7%
same,activation,[17],15.3%
same,activation,[18],12.7%
same,inhibition,[12],6.83%
same,inhibition,[6],-0.71%
same,inhibition,[13],1.99%
same,inhibition,[7],5.14%
same,inhibition,[8],0.92%
same,inhibition,[9],2.09%
same,inhibition,[10],2.7%
same,activation,[1],14.5% (active)
same,inhibition,[2],-51.7%
same,inhibition,[3],0%
Cc1ccc(C(=O)N/C(=C/c2cccs2)C(=O)N2CCCCC2)cc1,activation,[1],-0.16%
same,inhibition,[2],0.87%
same,inhibition,[3],0.33%
Cc1ccc(C(=O)N2CCCc3ccccc32)c(Cl)c1,activation,[1],-0.4%
same,inhibition,[2],2.02%
same,inhibition,[3],1.35%
Cc1cc(=O)n2[nH]c(-c3sccc3-n3c(C)ccc3C)cc2n1,activation,[1],4.52%
same,inhibition,[2],-16.3%
same,inhibition,[3],1.35%
Cc1ccc(-c2cnc(NC(=O)CCC(=O)N(C)Cc3ccccc3)n2C)cc1,activation,[1],0.12%
same,inhibition,[2],-0.61%
same,inhibition,[3],-6.89%
COc1ccc(S(=O)(=O)/N=C2\C=C(NS(=O)(=O)c3ccccc3)C(=O)c3ccccc32)cc1,inhibition,[12],72.9% (active)
same,activation,[1],-2.79%
same,inhibition,[2],10%
same,inhibition,[3],5.95%
Cc1ccc(N=C2NC(=O)/C(=C/C=C/c3ccco3)S2)cc1C,inhibition,[6],31.1% (active)
same,activation,[1],13.8% (active)
same,inhibition,[2],-49.5%
same,inhibition,[3],45.2% (active)
CN(C)[C@@H]1C(=O)C(C(N)=O)=C(O)[C@@]2(O)C(=O)C3=C(O)c4c(O)ccc(Cl)c4[C@@H](O)[C@H]3C[C@@H]12,inhibition,[12],24.2%
same,inhibition,[6],-0.22%
same,inhibition,[19],102% (active)
same,inhibition,[20],100% (active)
same,inhibition,[21],101% (active)
same,inhibition,[22],102% (active)
same,inhibition,[23],104% (active)
same,inhibition,[24],102% (active)
same,inhibition,[8],-3.91%
same,inhibition,[9],1.29%
same,inhibition,[10],17.2%
same,activation,[1],6.8%
same,inhibition,[2],-24.2%
same,inhibition,[3],1.42%
COc1cc(-c2nnc(NC(=O)CS(=O)(=O)c3ccc(Cl)cc3)o2)cc(OC)c1OC,activation,[1],0.46%
same,inhibition,[2],-2.3%
same,inhibition,[3],4.63%
NC(=O)c1ccccc1NC(=O)c1ccccc1F,activation,[1],1.09%
same,inhibition,[2],-4.33%
same,inhibition,[3],-4.54%
Cc1oc2c(c1C(=O)N1CCOCC1)C(=O)c1ccccc1C2=O,inhibition,[12],29.9%
same,inhibition,[25],-13.7%
same,inhibition,[26],6.29%
same,activation,[1],-2.24%
same,inhibition,[2],11.3%
same,inhibition,[3],20.2% (active)
